We go through 98 molecules from PubChem BioAssay AID624297 (National Center for Advancing Translational Sciences (NCATS), 2012).

About 6,200 (1.8%) of roughly 340,000 compounds were called active. A call without a number means that no potency is given here. About 10% were inconclusive and are not listed. For the sample, actives were picked, then their nearest neighbours and some compounds at random. A number with no mark means an inactive call. The call rests on the fitted dose curve; in most records, active means well fitted activation curve with a large enough effect; inconclusive means small, poorly fitted or top-dose-only effect; inactive means no such curve, though single readings can be large or run the other way.
Potency means the concentration at half of the fitted maximal effect.

This assay is described as follows: A quantitative high throughput screen for small molecules that induce DNA re-replication in SW480 colon adenocarcinoma cells. Further: nearly all actives have a fitted effect of over 55% in size. Conditions: Hoechst DNA content imaging, 48 h; series mostly up to 46.1 µM. The method, boiled down:
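Quantitative HTS format with DMSO vehicle controls; 48 hr drug incubation at 37 C, then 40 min Hoechst staining and scanning imager measurement at 405 nm excitation.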
On to `O=C1NCC(=O)N(Cc2ccccc2)/C1=C/c1ccccc1`, for which the Potency result was “inactive”.

Regarding `COc1cc(OC)cc(C(=O)NC(C(=O)N2CCC2)C(C)C)c1` (stereo not drawn), the Potency entry was “inactive”.

For `Cc1ccc(C2CC(=O)NC(SCC(=O)OCc3ccccc3)=C2C#N)o1` (stereo not drawn), the Potency entry is “inactive”.

Regarding `CCN(C[C@H]1N[C@@](CC)(C(=O)OC)[C@H]2C(=O)N(C)C(=O)[C@@H]12)C(=O)Nc1ccc(F)cc1`, the Potency entry was “inactive”.

Regarding `COc1ccc(C(=O)Nc2cccc(/C=C(/CCC(=O)O)c3nc4ccccc4s3)c2)cc1`, the Potency result is “inactive”.

As to `COc1ccc2c(C(=O)c3ccc(C)cc3)n(CCC(N)=O)[n+]([O-])c2c1`, the Potency result was “inactive”.

`CCOc1ccc(NC(=O)Nc2cc(C)ccc2OC)cc1`: the Potency entry was “inactive”.

With `CC(=O)c1cccc(-c2ccc(CN3C(CC(C)C)C(=O)N(Cc4cn(CC5CCCCC5)nn4)CCS3(=O)=O)cc2)c1` (stereo not drawn), the Potency result was “inactive”.

For `CCN1CCC2(CC1)N=C(c1ccc(F)cc1)C(=S)N2C(=O)c1ccc(C)cc1`, the Potency was 20.6 µM (active).

Turning to `CCCN1C2CCCC1CC(NC(=O)c1cccc(OC)c1)C2` (stereo not drawn), the Potency result was “inactive”.

For `Cc1cccn2c(=O)c3cc(C(=O)N4COCC4(C)C)n(C)c3nc12`, the Potency result is “inactive”.

As to `CN(C)S(=O)(=O)c1cccc(NC(=S)NCc2ccc3c(c2)OCO3)c1`, the Potency entry is “inactive”.

Consider `CCOc1cccc(/C=N/N2C(=O)CSC2=S)c1O`, for which the Potency entry was “inactive”.

With `CC(Oc1ccc2c(-c3ccccc3)cc(=O)oc2c1)C(=O)NC(Cc1c[nH]c2ccccc12)C(=O)O` (stereo not drawn), the Potency entry was “inactive”.

With `Cc1cc(C(=O)OCC(=O)NCc2ccco2)c(C)n1-c1ccccc1`, the Potency was 7.31 µM (active).

Consider `Cc1ccc(C(=O)Nc2ccccc2-c2ccccc2)cc1S(=O)(=O)Nc1ccccc1`, for which the Potency result is “inactive”.

For `CCCCSc1nc2ccccc2[nH]1`, the Potency result is “inactive”.

Take `Cc1nn(C)cc1/C=N/NC(=O)c1sc2ccccc2c1Cl`: the Potency result is “inactive”.

For `Cc1cc(-c2n[nH]c(=S)n2/N=C/C(Br)=C/c2ccccc2)n[nH]1`, the Potency is 6.51 µM (active).

In the case of `CCCN(CCC)S(=O)(=O)c1cc2c(cc1Br)CCN2C(=O)CC`, the Potency result is “inactive”.

In the case of `Cc1cc(Cl)nc(NC(=O)Nc2cccc(Cl)c2)n1`, the Potency result was “inactive”.

Take `COc1ccc(-c2c(C)cc3oc(=O)cc(-c4ccccc4)c3c2C)cc1OC`: the Potency entry was “inactive”.

Turning to `COc1cc(C(=O)OCc2cc(=O)n3ccsc3n2)ccc1OC(C)C`, the Potency entry was “inactive”.

Turning to `CCOC(=O)c1cccc(NS(=O)(=O)c2c(C(=O)N3CCCCCC3)c(C)n(C)c2C)c1`, the Potency entry was “inactive”.

For the molecule `CCOC(=O)CCC(NC(=O)c1ccc(CNc2nc3cc(C(F)(F)F)ccc3nc2C(=O)OCC)cc1)C(=O)OCC` (stereo not drawn), the Potency result was “inactive”.

Regarding `CCCOc1ccc(Cn2ccnc2)cc1[N+](=O)[O-]`, the Potency result was “inactive”.

With `COC(=O)C1=C(C)N(c2ccc(Br)cc2)C(=O)/C1=C\c1ccco1`, the Potency result is “inactive”.

Turning to `Nc1ncnc2c1ncn2[C@@H]1O[C@H](CNS(=O)(=O)c2ccc(-c3ccno3)s2)[C@@H](O)[C@H]1O`, the Potency result was “inactive”.

For `O=C1CN(C(=O)COC(=O)/C=C/c2ccc(F)cc2)c2ccccc2N1`, the Potency result was “inactive”.

In the case of `CCN(C(=O)CSc1cccc[n+]1[O-])c1ccccc1`, the Potency result is “inactive”.

With `C=CCCC(=O)N1C[C@H]2CON(C)[C@H]2C[C@H]1c1cccc(Nc2ccccc2)c1`, the re-replication activation is -6.4% [at 9.22 µM].

For the molecule `O=C(NCc1ccc2c(c1)OCO2)c1cc(F)c(F)cc1Cl`, the Potency entry is “inactive”.

For `CC(=O)Nc1ccc(Nc2c3ccccc3nc3ccccc23)cc1`, the Potency was 18.4 µM (active).

Consider `CC(C)Sc1nnc([C@H](Cc2ccccc2)NC(=O)OC(C)(C)C)o1`, for which the Potency entry is “inactive”.

For the molecule `CCOC(=O)N1CCN(C(=O)c2ccccc2N(Cc2ccccc2)S(=O)(=O)c2ccc(OC)cc2)CC1`, the Potency was 14.6 µM (active).

Turning to `O=C(COC(=O)c1ccccc1O)NCc1ccco1`, the Potency result is “inactive”.

As for `CN(C(=O)COC(=O)Cn1cnc2c1c(=O)n(C)c(=O)n2C)C1(C#N)CCCCC1`, the Potency entry is “inactive”.

In the case of `Nc1cc2c(cc1Br)-c1ccc(F)cc1C2=O`, the Potency result is “inactive”.

`Cc1ccc(/C=N/NC(=S)NC2CCCCC2)o1`: the Potency result is “inactive”.

With `COc1ccc(C2=NOC(C(=O)NCc3ccco3)C2)cc1OC` (stereo not drawn), the Potency is 13 µM (active).

On to `COc1cc(/C=C2\Oc3ccc(C#Cc4ccc(O)cc4)cc3C2=O)cc(OC)c1`, for which the Potency entry is “inactive”.

As to `CCCSc1nc2sc3c(c2c(=O)n1-c1ccc(OC)cc1)CCN(C)C3`, the Potency is 1.84 µM (active).

Take `Cc1ccsc1C(=O)N/N=C/c1ccc([N+](=O)[O-])cc1`: the Potency result was “inactive”.

On to `FC(F)(F)c1ccc(-c2cccc3c2C2CC3CCN2Cc2ccccc2)cc1` (stereo not drawn), for which the Potency entry is “inactive”.

Turning to `CC(NC(=O)COC(=O)CCC(=O)c1ccc(Cl)cc1)c1ccccc1` (stereo not drawn), the Potency result is “inactive”.

For `Cc1c(C(=O)N2CCCc3ccccc32)oc2ccccc12`, the Potency result was “inactive”.

As for `C=CCSc1nc2c(c(=O)[nH]c(=O)n2C)n1Cc1ccccc1`, the Potency is 1.64 µM (active).

`CN(C)S(=O)(=O)c1cc(C(=O)Nc2ccn(C)n2)c(Cl)cc1Cl`: the Potency result is “inactive”.

As to `Nc1ccc2nc3c(=O)[nH]c(=S)[nH]c3nc2c1`, the Potency was 4.61 µM (active).

With `COCCN(C(=O)CSCc1ccc(C)cc1)c1c(N)n(CC(C)C)c(=O)[nH]c1=O`, the Potency result is “inactive”.

In the case of `CC(CN1CCCCC1)c1ccccc1` (stereo not drawn), the Potency is 5.8 µM (active).

Regarding `Oc1ccccc1/C=N/n1c(-c2cccs2)n[nH]c1=S`, the Potency result was “inactive”.

On to `Nc1nc(-c2ccccc2)cc(-c2ccccc2)n1`, for which the Potency entry is “inactive”.

Take `COc1ccc(C(C[N+](=O)[O-])n2nc(C)cc2C)cc1` (stereo not drawn): the Potency was 5.8 µM (active).

In the case of `CN(C(=O)c1ccc(NC(=O)Cc2cccc(NC(=O)C3CCN(C(=O)c4ccccc4)CC3)c2)cc1)C1CC1`, the re-replication activation is -22.3% [at 9.22 µM].

`COc1ccccc1CC(=O)Nc1ccc(F)cc1F`: the Potency entry was “inactive”.

In the case of `NN=C(NN=Cc1ccccc1)c1ccccc1`, the Potency entry was “inactive”.

Consider `CCc1ccc(C(=O)C(C)OC(=O)CN2C(=O)NC3(CCCC3)C2=O)cc1` (stereo not drawn), for which the Potency is 3.26 µM (active).

For the molecule `CCOc1ccc(S(=O)(=O)Nc2ccc(OC)nc2)cc1`, the Potency result is “inactive”.

`CCOc1cccc(=O)c2c(C)n(CC3CCCO3)c(C)c12` (stereo not drawn): the Potency result is “inactive”.

Take `CN(C)c1nc(NN)nc(Nc2ccc(F)cc2)n1`: the Potency result is “inactive”.

`CCCn1nc(NS(=O)(=O)c2ccc(F)cc2)c2cc3ccccc3nc21`: the Potency entry is “inactive”.

In the case of `CCC(C)C1(C2CCCC2)NC(=O)NC1=O` (stereo not drawn), the Potency entry is “inactive”.

For `Cc1ccc(S(=O)(=O)N2CCC(C(=O)N3CCCCCCC3)CC2)cc1`, the Potency entry was “inactive”.

On to `CN(CC(=O)O)C(=O)c1ccccc1`, for which the Potency entry was “inactive”.

As to `Cc1ccc(S(=O)(=O)N2CCCCC2)cc1NC(=O)CCNC(=O)c1ccccc1`, the Potency entry was “inactive”.

For the molecule `CC(C)Cc1nnc(N)s1`, the Potency result is “inactive”.

For `O=C(CN1C(=O)NC2(CCCC2)C1=O)Nc1cc(C(F)(F)F)ccc1N1CCOCC1`, the Potency result was “inactive”.

On to `C/C(CC(=O)NCc1ccc(Cl)cc1)=N\NC(=O)COc1ccc(C)cc1Br`, for which the Potency is 14.6 µM (active).

For the molecule `COc1ccc(C(=O)NCC(=O)N/N=C/c2cccnc2)cc1`, the Potency entry is “inactive”.

Consider `O=C1c2ccccc2[C@@H]2C[C@@H](O)[C@H](Nc3ccccc3Cl)CCN12`, for which the Potency result was “inactive”.

On to `COc1ccc(-c2nnc(-c3ccc4ccccc4c3)o2)cc1`, for which the Potency result is “inactive”.

Consider `CCOC(=O)c1cc2c(=O)n3ccccc3nc2n(CC(C)C)c1=NC(=O)c1c(-c2c(F)cccc2Cl)noc1C`, for which the Potency was 13 µM (active).

`O=C(COc1ccc([N+](=O)[O-])cc1Cl)Nc1ccc2[nH]c(=O)[nH]c2c1`: the Potency result was “inactive”.

Consider `O=C(COC(=O)COc1cc(Cl)c(Cl)cc1Cl)NC1CC1`, for which the Potency entry is “inactive”.

Consider `CC1=CC(C)(C)Nc2ccc(OC(=O)CN3C(=O)C4CCCCC4C3=O)cc21` (stereo not drawn), for which the Potency is 20.6 µM (active).

On to `O=C(COC(=O)c1ccc(O)cc1O)c1ccc2c(c1)OCCO2`, for which the Potency entry is “inactive”.

For `COc1ccc(/C=N/NC(=O)c2cc(-c3cccc(C)c3)nc3ccccc23)cc1O`, the Potency entry is “inactive”.

Regarding `CC(CNC(=O)Cn1cnc2c(OCc3ccccc3)ncnc21)c1ccccc1` (stereo not drawn), the Potency entry was “inactive”.

For `CC(C)N(C(=O)[C@H]1C[C@H](CC(=O)NC(C)(C)C)C(=O)N2CCc3c([nH]c4ccc(Cl)cc34)[C@]12C)C(C)C`, the Potency entry is “inactive”.

Regarding `CCOc1cccc(SCc2noc(C(=O)NC(C)C)c2C(=O)O)c1`, the Potency entry is “inactive”.

As for `Cc1ccc(-c2cc(=O)c3ccc(F)cc3[nH]2)cc1`, the Potency entry was “inactive”.

Take `COc1ccc2ccccc2c1/C=N/NC(=O)c1cc(C)[nH]n1`: the Potency result is “inactive”.

In the case of `CCOc1cc(NC(=O)c2ccccc2C(=O)O)c(OCC)cc1NC(=O)c1ccccc1F`, the Potency entry is “inactive”.

With `COc1ccc(/C=C2\SC(=S)N(CCC(=O)Nc3ccccn3)C2=O)cc1OC`, the Potency result is “inactive”.

In the case of `COc1ccccc1NC(=O)CN(c1ccccc1OC)S(=O)(=O)c1ccccc1`, the Potency result is “inactive”.

For `CCCn1nc(NS(=O)(=O)c2ccccc2)c2cc3cc(C)ccc3nc21`, the Potency entry is “inactive”.

Take `O=C(NCCN1CCOCC1)c1ccc(/C=C2\Sc3ccccc3N(Cc3ccc(F)cc3)C2=O)cc1`: the Potency result is “inactive”.

On to `CC1=Nn2c(nnc2-c2ccccc2)SC1`, for which the Potency entry is “inactive”.

For `COc1cc2c(-c3ccc4c(c3)OCO4)c(-c3ccsc3)oc(=O)c2cc1OC`, the re-replication activation is -0.829% [at 9.22 µM].

Turning to `C=CCn1c(SCc2c(C)noc2C)nc2sc3c(c2c1=O)CCC(C)C3` (stereo not drawn), the Potency is 9.2 µM (active).

`O=C(c1ccc2c(c1)C(=O)N(Cc1ccncc1)C2=O)N1CCN(S(=O)(=O)c2ccc(OC(F)(F)F)cc2)CC1`: the Potency result was “inactive”.

For the molecule `CC[C@]1(C(=O)OC)[C@H]2C(=O)N(Cc3ccccc3)C(=O)[C@H]2[C@H]2CN=C(SCc3ccc(C#N)cc3)N21`, the re-replication activation is -4.58% [at 9.22 µM].

As to `O=C1COc2ccc(C(=O)COC(=O)CCOc3ccccc3)cc2N1`, the Potency entry is “inactive”.

With `Cc1cc(C)nc(SCC(=O)c2ccc(Cl)cc2)n1`, the Potency entry was “inactive”.

Regarding `Cc1nc2ccccc2nc1N/N=C/c1ccc(O)cc1O`, the Potency is 1.64 µM (active).

As to `O=C(Nc1cccc(-c2cscn2)c1)C1CCN(Cc2ccsc2)CC1`, the Potency result was “inactive”.

As for `CCc1nc(SCC(=O)NNC(=O)c2ccc(C)cc2)c2ccccc2n1`, the Potency entry was “inactive”.
